A selection: hits, their analogues and other compounds. The true share with any hit is near 4.1%.
MazF activator – activators of E. coli MazEF toxin-antitoxin RNase. P0AE70. FAM/BHQ RNA-DNA oligo cleavage fluorescence, 5 h. activation, % at 20 µM. 0.32% of 350,000 active; in the data active means activation above about 50%
Target sequence (P0AE70 whole entry, looked up): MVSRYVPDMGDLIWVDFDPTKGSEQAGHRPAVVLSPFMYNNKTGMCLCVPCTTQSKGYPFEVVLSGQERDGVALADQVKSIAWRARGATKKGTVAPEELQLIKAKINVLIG
Anthrax LF prot – inhibitors of Bacillus anthracis lethal factor protease | 0.12% of 360,000 active | P15917 | inhibition, % at 10 µM | multiplex microsphere protease cleavage assay, LF; in the data active means inhibition above about 30%; inconclusive means no clear call, values can overlap the other calls; further: plate controls were buffer without enzyme for full effect and enzyme alone for no effect
Autofluor counter – flagged as autofluorescent in microsphere protease counterscreen; compound autofluorescence counterscreen, microsphere flow cytometry; stronger effect = higher value; 3.1% of 360,000 active; fluorescence intensity (test concentration not listed); in the data active means fluorescence intensity above about 16000; inconclusive means no clear call, values can overlap the other calls
DUSP3 inh – inhibitors of human VHR1 phosphatase (DUSP3) | P51452 | recombinant VHR phosphatase, pNPP absorbance | inhibition, % at 13.3 µM | 0.52% of 290,000 active | AID 1654; in the data active means inhibition above about 50%
Target sequence (P51452 whole entry, looked up): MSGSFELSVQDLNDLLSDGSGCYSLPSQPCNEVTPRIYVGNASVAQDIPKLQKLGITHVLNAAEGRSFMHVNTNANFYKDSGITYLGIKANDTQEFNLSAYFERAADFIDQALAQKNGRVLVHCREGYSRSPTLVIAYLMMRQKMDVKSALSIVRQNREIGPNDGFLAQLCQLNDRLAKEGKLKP
BoNT-A LC inh2 – blocks Botulinum neurotoxin A light chain protease; AID 588499; 0.17% of 360,000 active; multiplex microsphere protease substrate cleavage, flow cytometry; inhibition, % at 10 µM; in the data active means inhibition above about 30%; inconclusive means no clear call, values can overlap the other calls; further: plate controls were buffer without enzyme for full effect and enzyme alone for no effect
BoNT F protease – inhibitors of Botulinum neurotoxin F light chain protease. Multiplex microsphere protease cleavage assay, flow cytometry. inhibition, % at 10 µM. 0.22% of 360,000 active. AID 588497; in the data active means inhibition above about 35%, passing the limit was not always enough; inconclusive means no clear call, values can overlap the other calls; further: plate controls were buffer without enzyme for full effect and enzyme alone for no effect
BoNT-A LC CP1 – BoNT/A light chain protease inhibition; shares compounds with BoNT F protease; multiplex microsphere protease assay, flow cytometry; inhibition, % at 10 µM; 3% of 720 active; AID 602139; in the data active means inhibition above about 32%
BoNTF LC inh 1 – BoNT/F light chain protease inhibition | shares compounds with BoNT F protease | inhibition, % at 10 µM | multiplex microsphere protease cleavage assay, flow cytometry | 720 tested, under 10 active
Anthrax LF CP1 – Bacillus anthracis lethal factor protease inhibition. multiplex microsphere protease cleavage assay, LF. shares compounds with BoNT F protease. inhibition, % at 10 µM. 720 tested, under 10 active
Active calls of the source: *; ? = inconclusive; . = no result shown. Unless noted, how the calls were made is not given here.

SMILES	MazF activator	Anthrax LF prot	Autofluor counter	DUSP3 inh	BoNT-A LC inh2	BoNT F protease	BoNT-A LC CP1	BoNTF LC inh 1	Anthrax LF CP1
COc1ccc(NC(=O)C2Cc3c(-c4ccc(Cl)cc4)ccnc3O2)cc1OC (stereo not drawn)	.	3	3575	.	0	4	.	.	.
CC1Oc2ccccc2N(CC(=O)NC2CCCC2)C1=O (stereo not drawn)	4	-1	3948	-8	1	35*	-2	-3	3
O=C1NC[C@@H](CCCCN2C[C@H](Cc3ccccc3)N(CCc3ccc(O)cc3)C(=O)C2=O)N(CC2CCCCC2)C1=O	.	3	5988	.	0	0	.	.	.
O=C1CC(c2ccc(O)c(O)c2)Oc2cc(O)cc(O)c21 (stereo not drawn)	3	-10	4065	-17	0	-10	.	.	.
Cc1ccc(C)c2[nH]c(=O)c(C(c3nnnn3C3CCCC3)N3CCOCC3)cc12 (stereo not drawn)	6	-1	25756*	0	-3	-4	0	-1	-1
CCOc1ccc(-c2nc(CSc3nncs3)cs2)cc1OC	6	-28	?	21	25	41*	-1	-6	-8
Cc1nnc(SCC(=O)NC(C)(C)C)n1C1CCCCC1	0	0	2608	0	3	40*	3	12	1
COc1cccc(C(=O)NCc2ccc3c(c2)OCO3)c1	-5	4	3829	19	-2	36*	0	-4	0
O=C1CN(C(=O)c2ccc(Cl)c([N+](=O)[O-])c2)c2ccccc2N1	7	32*	3053	-3	1	6	0	0	1
Cc1nn(Cc2ccccc2)c(C)c1NC(=O)c1cc2nc(-c3ccco3)cc(C(F)(F)F)n2n1	3	.	.	18	.	.	-1	1	4
OC(c1ccccc1)(c1nc(-c2cccc3cccnc23)cs1)C(F)(F)F (stereo not drawn)	.	1	3926	.	0	-5	.	.	.
Cc1cc(C(=O)NCc2ccco2)sc1C	3	-4	3512	.	0	0	.	.	.
O=C(c1cc2c(s1)CCCC2)N1CCN(C(=O)C2CCCO2)CC1 (stereo not drawn)	10	-2	10986	19	0	-4	.	.	.
O=C(Cc1ccccc1)c1ccc(Cl)cc1	-6	30*	3769	-7	?	?	2	-3	-5
Cn1c(=O)c(/C=C/c2ccccc2)nc2ccccc21	3	16	2731	16	49*	3	40*	7	21
COc1ccc([C@H]2C[C@H](O)C[C@@H](CCn3cc(-c4ccccc4)nn3)O2)cc1	.	-4	6286	.	0	-8	.	.	.
O=C(c1nn2c(C(F)(F)F)cc(-c3cccs3)nc2c1Br)N1CCCc2ccccc21	-2	19	2108	2	47*	18	7	-2	6
CC1CCC(=NO)C(=NO)C1 (stereo not drawn)	4	-2	3378	.	0	3	.	.	.
Cc1cccc(C(=O)O/N=C2\CCSc3ccc(C)cc32)c1	-4	.	.	-7	.	.	.	.	.
COc1ccc(S(=O)(=O)NC(C)C(=O)NCc2cccnc2)cc1OC (stereo not drawn)	-22	-8	3728	30	-1	44*	1	-3	0
CCc1cc2cccc(C)c2nc1SCC(=O)NC1CCCC1	11	4	3309	29	-1	37*	1	-3	-2
Cn1c(C(=O)N2CCC(C(=O)N3CCN(Cc4ccc5c(c4)OCO5)CC3)CC2)cc2sccc21	-1	-4	6690	15	-1	-3	.	.	.
CCNC(=O)CC1C(=O)N(c2ccc(C)cc2)C(=O)N1CCOC (stereo not drawn)	-4	8	3534	-24	4	36*	-1	-3	-2
CCN(CC)CCCn1c(SCC(=O)NCC2CCCO2)nc2ccccc2c1=O (stereo not drawn)	1	6	?	.	-3	8	.	.	.
CN(C(=O)Cn1nc(C(=O)O)c2ccccc2c1=O)C1(C#N)CCCCC1	0	0	3988	.	0	-8	.	.	.
SMILES	MazF activator	Anthrax LF prot	Autofluor counter	DUSP3 inh	BoNT-A LC inh2	BoNT F protease	BoNT-A LC CP1	BoNTF LC inh 1	Anthrax LF CP1
CCOC(=O)CN1C(=O)/C(=C2\SC(=S)N(NC(=O)c3cccnc3)C2=O)c2ccccc21	4	.	.	16	.	.	.	.	.
O=S1(=O)c2ccc(Br)cc2N2CC[C@H](C2)N1Cc1ccc(Cl)cc1	0	0	3715	.	0	0	.	.	.
CN(CC(=O)Nc1cccc(F)c1)C(=O)c1cccnc1Sc1ccccc1Cl	-7	1	?	.	38*	0	2	6	5
COc1cc(-c2ncc3ccccn23)cc(OC)c1OC	10	2	3354	12	0	-3	1	-14	-8
COc1ccc(OC)c(N(CC(=O)NN=C2CCN(C)CC2)S(=O)(=O)c2ccccc2)c1	10	5	3930	24	-6	-15	.	.	.
Cc1cccc(NC(=O)c2cccc(S(=O)(=O)Nc3ccccc3C(=O)O)c2)c1	3	-7	3303	14	-3	-48	1	-6	-2
CC(=NCCN1CCCCC1)c1c(O)n(-c2ccccc2)c(=O)[nH]c1=O	0	-20	4135	-4	2	?	.	.	.
COc1cc(NC(=O)CN2C(=O)C(C)N(c3ccc(C)cc3)C2=O)cc(OC)c1 (stereo not drawn)	3	.	.	.	.	.	.	.	.
Cc1ccc(Cn2cc(CN(C)C3CN(Cc4cn(Cc5ccc(C)cc5)nn4)S(=O)(=O)C3)nn2)cc1 (stereo not drawn)	.	1	4423	.	0	-3	.	.	.
c1ccc(-c2cn3nc(-c4ccccc4)c(-c4ccccc4)nc3n2)cc1	-86	46*	5284	2	76*	24	62*	11	28
CCN(CCCNC(=O)CN1C(=O)COc2ccccc21)c1ccccc1	-1	35*	5098	4	30*	21	1	-3	-4
OC(CNC1Cc2ccccc2C1)c1ccccc1 (stereo not drawn)	-2	-5	2820	16	4	36*	-1	-3	0
Cn1cnc([N+](=O)[O-])c1Sc1nc2ccccc2[nH]1	2	34*	4159	21	-1	4	0	-3	0
Cc1ccc(-c2nnc(-c3cccnc3)o2)cc1	-1	7	3110	.	5	56*	0	2	4
O=C(O)C(CCc1ccccc1)N1C(=O)c2ccccc2C1=O (stereo not drawn)	1	-4	3780	.	0	-5	.	.	.

Compound activity from PubChem BioAssay.
